# Experimental data: PubChem BioAssay AID1529 (NMMLSC, 2009)
# Where “and” joins values, the source holds several entries; their conditions need not be identical. Equal values may be shown once. Screen size: about 290,000 compounds; about 4,200 (1.4%) were called active.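 How the source made its calls: active means binding response more than 3 SD above or below the average of its plate-row segment, actives on both sides; inconclusive means wells at one plate position flagged as instrument error; inactive means the rest.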 The entries come from a sample that favours actives as a whole. Some structures have more than one record in an assay (separate samples or runs), and their calls can disagree.
# Target: Mitogen-activated protein kinase kinase kinase 3 (Homo sapiens) (UniProt Q99759)
# Assay: modulators of MEKK3-MEK5 PB1 binding, primary screen, biochemical, wildtype MEKK3, multiplex bead flow cytometry, Alexa488-MEK5 (AID 1529);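 further: Alexa488 bead fluorescence after subtracting the streptavidin-only scavenger bead signal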
# Details: bead-based flow cytometry, Alexa488-MEK5 binding to MEKK3; at 10 µM; actives lie on both sides; 0 = blocked by unlabeled MEK5, 100 = vehicle
# Mitogen-activated protein kinase kinase kinase 3 (Homo sapiens), sequence (Q99759 whole entry, looked up): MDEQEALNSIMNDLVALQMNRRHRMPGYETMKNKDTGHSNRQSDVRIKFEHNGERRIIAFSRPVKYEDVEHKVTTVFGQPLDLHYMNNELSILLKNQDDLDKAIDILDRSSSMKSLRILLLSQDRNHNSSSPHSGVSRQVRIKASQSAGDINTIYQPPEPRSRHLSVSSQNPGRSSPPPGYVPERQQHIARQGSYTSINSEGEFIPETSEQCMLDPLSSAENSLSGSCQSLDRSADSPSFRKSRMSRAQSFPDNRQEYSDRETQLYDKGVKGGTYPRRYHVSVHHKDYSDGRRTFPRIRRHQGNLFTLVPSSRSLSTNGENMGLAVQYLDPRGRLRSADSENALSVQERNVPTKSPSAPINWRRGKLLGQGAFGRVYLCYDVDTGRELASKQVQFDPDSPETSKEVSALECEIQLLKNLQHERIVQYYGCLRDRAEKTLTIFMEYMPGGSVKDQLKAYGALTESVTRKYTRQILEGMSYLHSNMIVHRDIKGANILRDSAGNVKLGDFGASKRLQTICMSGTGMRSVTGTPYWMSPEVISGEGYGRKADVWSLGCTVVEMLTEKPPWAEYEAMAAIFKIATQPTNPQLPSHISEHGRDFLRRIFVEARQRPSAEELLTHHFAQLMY
row,SMILES,binding response (% of control)
1,CN1CCC(CN)(N2CCN(c3ccccc3)CC2)CC1,106% (inactive)
2,COC(=O)C1=NN(c2ccccc2)C2C(=O)N(c3ccccc3OC)C(=O)C12 (stereo unspecified),139% (active)
3,O=C(CSc1n[nH]c(=O)n1-c1ccccc1)Nc1ccccc1C(F)(F)F,102% (inactive)
4,COc1ccc(N(C(=O)c2snc(C(N)=O)c2N)C(C(=O)NC2CCCC2)c2ccco2)cc1OC (stereo unspecified),101% (inactive)
5,COc1ccc(C(=O)NCc2nnc(SCCOc3ccccc3)n2C)cc1,102% (inactive)
6,COC(=O)c1ccc(S(=O)(=O)NCc2ccccc2)n1C,78% (inactive)
7,Cc1ccc(C(=O)N/C(=C/c2ccco2)C(=O)NCCc2c[nH]c3ccccc23)cc1C,73% [inhibitor] (active)
8,COCCNC(=O)CCCn1c(=O)c2ccccc2n(Cc2cccc([N+](=O)[O-])c2)c1=O,101% (inactive)
9,O=C(Cn1cc(/C=N/NC(=O)c2cccc(C(F)(F)F)c2)c2ccccc21)Nc1ccc(F)cc1,103% (inactive)
10,Cc1cc(C(=O)NCCCc2ccccc2)no1,99% (inactive)
11,Clc1cccc(Cl)c1OCCOCCNCc1ccccc1,102% (inactive)
12,CC(=O)c1c(C)oc2ccc(NS(=O)(=O)c3ccccc3)cc12,101% (inactive)
13,CC(C)(C)NC(=O)Cn1cnc2cc([N+](=O)[O-])ccc2c1=O,95% (inactive)
14,CCOC(=O)c1cc(-c2nnc(-c3cc(OC)c(OC)c(OC)c3)o2)c(C)nc1C,100% (inactive)
15,N#C/C(=C/c1ccc(N2CCOCC2)o1)C(=O)N1CCOCC1,94% (inactive)
16,COc1cccc(NC(=O)[C@H](Cc2c[nH]c3ccccc23)NC(=O)[C@@H]2Cc3ccccc3CN2)c1,101% (inactive)
17,Cc1nn(-c2ccccc2)c(C)c1NC(=O)CCl,138% (active)
18,CCOC(=O)C[C@H]1c2ccc(C(F)(F)F)cc2S(=O)(=O)N1c1ccccc1,95% (inactive)
19,Cc1cc(=O)n2nc(N3CCCC(C(=O)NCc4ccc(Cl)cc4)C3)sc2n1 (stereo unspecified),99% (inactive)
20,COc1ccc(/C=C2\SC(=S)N(CCCC(=O)NC3CCCC3)C2=O)cc1OC,96% (inactive)
21,CCCc1nnc(NC(=O)CCC(=O)NC2CC2)s1,96% (inactive)
22,O=C(CSc1ccc(C(F)(F)F)cc1[N+](=O)[O-])NCCOc1ccccc1,94% (inactive)
23,C=CCn1c(P(C)(=O)O)nc2ccccc21,138% (active) and 103% (inactive)
24,COc1ccc(OCCC(=O)c2ccc(OC)cc2)cc1,102% (inactive)

row,SMILES,binding response (% of control)
1,O=C(Nc1ccccc1)/C(=C/c1ccc([N+](=O)[O-])cc1)NC(=O)c1ccccc1,111% (inactive)
2,CC1(C(=O)O)CCC(C(=O)Nc2ccc(Cl)c(Cl)c2)C1(C)C (stereo unspecified),103% (inactive)
3,C=CCn1c(C2CC(=O)N(c3ccc(C)cc3)C2)nc2ccccc21 (stereo unspecified),96% (inactive)
4,COc1ccccc1C(=O)N/C(=C/c1ccco1)C(=O)Nc1ccc(C(=O)O)cc1,102% (inactive)
5,Oc1ccc(Br)cc1/C=N/Nc1ccccn1,99% (inactive)
6,Cc1nc2cc(S(=O)(=O)C(F)(F)F)ccc2s1,129% (active)
7,CCC(C)OC(=O)C(C)Oc1ccc(-c2ccccc2)cc1 (stereo unspecified),2% [inhibitor] (active)
8,CCOC(=O)N1CCN(CC(=O)n2c(C)c(C)c3ccccc32)CC1,124% (active)
9,CCOc1cc(NC(=S)NCc2ccco2)c(OCC)cc1NC(=O)c1ccco1,105% (inactive)
10,COc1cccc2sc(N(CCCN(C)C)C(=O)C(c3ccccc3)c3ccccc3)nc12,111% (inactive)
11,CC(C)CC(=O)Nc1ccc(Cc2ccncc2)cc1,104% (inactive)
12,Cc1nc2nc3c(cn2n1)C(=O)CC(c1ccccc1)C3 (stereo unspecified),95% (inactive)
13,COC(=O)c1c(NC(=O)CCCC(=O)O)sc2c1CCCCC2,99% (inactive)
14,CCOC(=O)N1CCN(C(=O)CNC(=O)Cc2ccc(Cl)cc2)CC1,99% (inactive)
15,O=C(Nc1ccc(C(=O)O)cc1)/C(=C/c1ccc([N+](=O)[O-])cc1)NC(=O)c1ccccc1,97% (inactive)
16,Cc1cccc(NC(=O)CN2C(=O)c3ccccc3C2=O)c1C,110% (inactive)
17,CCc1ccc2nc3sc(C(=O)Nc4nnc(CC)s4)c(N)c3cc2c1,103% (inactive)
18,CCCn1nnnc1NCc1ccc(OC)cc1,111% (inactive)
19,Cc1nn(-c2ccccc2)c(C)c1NC(=O)COc1ccc(Cl)cc1Cl,104% (inactive)
20,COc1ccc(CNc2nnnn2C)cc1,51% [inhibitor] (active)
21,Cc1[nH]n(-c2ccccc2)c(=O)c1/C=N/NC(=O)c1ccoc1C,108% (inactive)
22,O=C(Cc1cccs1)N/N=C/c1ccc(OCc2ccccc2)cc1,129% (active)
23,COc1cc(C(C)=O)ccc1OC(=O)CN1C(=O)c2ccccc2C1=O,102% (inactive)
24,CCCN1CCn2c3c(c4cc(Br)ccc42)CCCC31 (stereo unspecified),96% (inactive)

row,SMILES,binding response (% of control)
1,Cc1ccc2oc(C(=O)N3CCN(C)C[C@@H]3C(C)C)c(C)c2c1,102% (inactive)
2,COc1ccc2nc(Nc3nc(-c4cc5ccccc5oc4=O)cs3)sc2c1,82% (inactive)
3,O=C(c1cccs1)N(C(=O)c1cccs1)c1ccccn1,94% (inactive)
4,COC(=O)c1ccc(NC(=O)c2cc3c(CO)cnc(C)c3oc2=Nc2cccc(C(N)=O)c2)cc1,102% (inactive)
5,Cc1ccnc(NS(=O)(=O)c2ccc(NC(=O)c3oc4ccccc4c3C)cc2)n1,102% (inactive)
6,Cc1c(C)n(Cc2ccc(Cl)cc2)c2ccc(C(=O)NCCCN3CCOCC3)cc12,106% (inactive)
7,C/C(=N\NC(=O)CNc1cccc2ccccc12)c1ccc(Br)s1,103% (inactive)
8,Cc1ccc(C(=O)NC(=S)Nc2ccc3[nH]c(=O)[nH]c3c2)cc1C,145% (active)
9,NC(=O)COC(=O)c1ccc2c(c1)C(=O)N(Cc1ccco1)C2=O,99% (inactive)
10,CC(C)CC(=O)NC(=S)Nc1cc(C(=O)O)ccc1Cl,132% (active)
11,Cc1cs/c(=N\N=C\c2ccc(O)cc2)n1Cc1ccco1,100% (inactive)
12,Cc1ccc(OCC(=O)Nc2ccc3oc(=O)ccc3c2)cc1C,102% (inactive)
13,Cc1ccc(-c2noc(C3CCCN(C(=O)c4cccc(Cl)c4)C3)n2)o1 (stereo unspecified),99% (inactive)
14,CC(C)CC(=O)NC(=S)Nc1ccc(F)cc1F,117% (inactive)
15,COc1ccc(Cl)cc1NC(=O)CCS(=O)(=O)c1cc2c(cc1C)NC(=O)CO2,104% (inactive)
16,CC(C)c1ccc(C(=O)NCCCc2ccccc2)cc1,2% [inhibitor] (active)
17,COc1ccc(C(=O)Cc2cnn(-c3ccccc3)c2)c(O)c1,101% (inactive)
18,CCOC(=O)Cc1csc(NC(=O)CSc2nc(C)cc(=O)[nH]2)n1,58% [inhibitor] (active)
19,CCN1CCN(c2nc(Nc3cc(OC)ccc3OC)nc(Nc3cc(OC)ccc3OC)n2)CC1,37% [inhibitor] (active)
20,COc1cc(OC)c(C(=S)N2CCCC2)cc1OC,104% (inactive)
21,CCOC(=O)c1cc2occc2n1CC(=O)NC1CCC(C)CC1 (stereo unspecified),104% (inactive)
22,COC(C[C@@H]1O[C@@H]1C(=O)[C@@H](C)OCc1ccccc1)OC,102% (inactive)
23,COc1ccc(C(=O)NC(=S)N2CCCCC2c2cccnc2)cc1OC (stereo unspecified),98% (inactive)
24,COc1cc2c(cc1OC)CN(C(=O)c1ccc(S(=O)(=O)N3CCCCCC3)cc1)CC2,132% (active)

row,SMILES,binding response (% of control)
1,Cc1nc2nc[nH]n2c(=O)c1C/C=C/c1ccccc1,84% (inactive)
2,CNC(=O)/C(=C\C=C\c1ccccc1)NC(=O)c1ccc([N+](=O)[O-])cc1,73% [inhibitor] (active)
3,CCC(C)(C)NC(=O)C1c2ccccc2Oc2ccccc21,99% (inactive)
4,COc1cccc(NC(=S)N(Cc2ccc(C)cc2)Cc2ccccn2)c1,104% (inactive)
5,CCN1CCN(CCCCOc2ccccc2F)CC1,100% (inactive)
6,CC(C)C(=O)N1c2ccccc2NC2=C(C(=O)CCC2)C1c1ccc(N(C)C)cc1 (stereo unspecified),129% (active)
7,O=c1c2ccccc2c(-c2ccccc2)nn1Cc1ccccc1,134% (active)
8,COc1ccc(CNC(=O)C2CCN(S(=O)(=O)N3CCOCC3)CC2)cc1,104% (inactive)
9,COC(=O)c1ccc(NC(=O)CSc2nnc(CNc3ccc(OC)cc3)n2C)cc1,106% (inactive)
10,COc1ccc(S(=O)(=O)N2CCN(C(=O)N(C)C)C2C)cc1 (stereo unspecified),102% (inactive)
11,CCC(=O)N1c2ccccc2NC2=C(C(=O)CCC2)C1c1ccco1 (stereo unspecified),94% (inactive)
12,COc1ccc(OCC(=O)NNC(=O)c2cccc(C)c2)cc1,103% (inactive)
13,CC(C)CNC(=O)C(=O)NCc1ccccc1,96% (inactive)
14,O=C(NC(=S)Nc1ccc(Cl)cc1Cl)C1CC1,100% (inactive)
15,O=C(Cn1cnc([N+](=O)[O-])n1)NCCc1ccccc1,102% (inactive)
16,CCOC(=O)c1ccc(NC(=O)c2c(N)n(C)c(=O)[nH]c2=O)cc1,89% (inactive)
17,COc1ccc(N(CC(=O)N2CCCCCC2)S(=O)(=O)c2ccccc2)cc1,102% (inactive)
18,C=C1CCN([C@@H](Cc2ccccc2)C(=O)N2CCOCC2)S(=O)(=O)c2ccccc21,105% (inactive)
19,COCc1ccc(C(=O)NC2CC(C)(C)Cc3c2cnn3-c2ccc(C)cc2)o1 (stereo unspecified),97% (inactive)
20,O=C(c1cnn(-c2ccc(Cl)cc2)c1)c1ccccc1O,129% (active)
21,COc1ccc(-c2noc(CNC(=O)C(C)Oc3ccccc3)n2)cc1 (stereo unspecified),99% (inactive)
22,COc1ccccc1N1CCN(c2nc(C)cc(=O)[nH]2)CC1,104% (inactive)
23,CC1(C)Cc2cccc(OCC(=O)NCc3ccccc3)c2O1,100% (inactive)
24,CCNc1ccc(C(=O)OCC(=O)N2c3ccccc3NC(=O)C2(C)C)cc1[N+](=O)[O-],99% (inactive)
